Assay outcomes (PubChem)
An excerpt weighted towards active compounds, which were near 21% of everything screened.
Shiga toxin inh = inhibitors of Shiga toxin in Vero cells | Vero cells, Shiga toxin protein synthesis inhibition reporter | inhibition, % at 38.7 µM | 9.2% of 290,000 active | AID 2315; in the data active = inhibition mostly above about 28%, no sharp cut-off; inactive = mostly below about 43%; also: 0% is about no effect
Pf growth 96h = inhibits malaria parasite growth, 96 h; P. falciparum luciferase reporter growth, 96 h; Potency, µM (doses to about 28.7 µM), inactives show top-dose activity change, negative = inhibition, hits mostly inhibitors; 6.9% of 320,000 active; AID 504834; also: potency is read from the fitted curve at half-maximal effect; % is scaled to controls: 0 for no effect and ±100 for the full control effect
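Readout is luminescence from an integrated firefly luciferase in P. falciparum. Red cells, 2% hematocrit and 0.05% parasitemia final, were cultured with compound through two parasite generations (96 hours) at 37 C, 5% CO2.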
Pf growth 48h = inhibits P. falciparum growth in the first generation, 48 h. 5.9% of 310,000 active. AID 504832. P. falciparum luciferase growth in erythrocytes, 48 h. Potency, µM (series often up to 28.7 µM), for the others: top-dose activity change, negative = inhibition, hits mostly inhibitors; also: potency is read from the fitted curve at half-maximal effect; % is scaled to controls: 0 for no effect and ±100 for the full control effect
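First compound was added to culture medium, then infected red cells at 0.1% parasitemia and 2% hematocrit (final). After incubation at 37 C under 5% CO2, luciferase detection reagent was dispensed and light output recorded.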
Cycloheximide cs = affects cycloheximide protein synthesis inhibition readout, counter-screen | max response, % | AID 2314 | 12% of 300,000 active | cell reporter, cycloheximide protein synthesis inhibition counterscreen; in the data active = max response mostly above about 13%, no sharp cut-off; inactive = mostly below about 14%; also: read at 38.3 µM for the half of the compounds with a filed dose; 0% is about no effect
NS1 inh = blocks influenza NS1 protein function | Potency, µM (series often up to 46.1 µM), without a hit: at the top dose activity, positive = more growth | 0.4% of 270,000 active | AID 2326; calls by dose curve; also: potency is read from the fitted curve at half-maximal effect; actives are rising curves; nearly all actives have a fitted effect of over 50% in size
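OD600 was taken as the measure of yeast growth restored by compound in an NS1-expressing S. cerevisiae strain. Cells had been washed out of glucose medium and diluted 1:100 into galactose -URA medium, pH 6.0.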
SARS PLP yeast = blocks SARS-CoV papain-like protease in a yeast assay; 0.19% of 330,000 active; S. cerevisiae expressing SARS-CoV PLpro, growth rescue; Potency, µM (doses to about 32.9 µM), for inactives: at the highest dose activity, positive = growth rescue, most hits filed as activators; AID 485353; calls by dose curve; also: potency is read from the fitted curve at half-maximal effect; 0% is about no effect; nearly all actives have a fitted effect of over 55% in size
* marks the source's active call; other numbers are inactive results; ? = inconclusive; / = no result given; [ ] = remark or other dose. Unless noted, calls follow the shape of the dose curve; as a rule, active = well fitted inhibition curve with a large enough effect; inconclusive = small, poorly fitted or top-dose-only effect, or another doubt; inactive = no such curve, though single readings can be large or run the other way.

SMILES	Shiga toxin inh	Pf growth 96h	Pf growth 48h	Cycloheximide cs	NS1 inh	SARS PLP yeast
Cc1cc(C)n(CC(O)COc2ccc(Cl)cc2Cl)n1 (stereo not given)	29*	0%	29%	30*	-15%	-4%
CCN(CC)C(CNC(=O)c1cc(=O)[nH]c2ccccc12)c1ccccc1Cl (stereo not given)	-10	-2%	-17%	5	4%	-2%
Cc1cc(C)nc(N2CCC(C(=O)O)CC2)n1	11	35%	2%	0	4%	-5%
COc1cc(/C=N/NC(N)=S)ccc1OC(=O)c1ccc(C)cc1	-30	/	20%	6	-7%	17%
COc1ccc(C(=O)c2ccc(Br)cc2)c2ccccc12	-31	23%	5%	1	13%	-4%
COc1ccc(C(=O)Nc2scc(-c3ccc(Cl)cc3Cl)c2C(N)=O)cc1	153*	29%	31%	44*	8%	8%
NC(=O)NOCc1ccccc1	-4	54%	4%	-3	1%	3%
O=C(Nn1cnnc1)C1Cc2ccccc2CN1S(=O)(=O)c1ccc(F)cc1 (stereo not given)	6	8.3µM*	16%	3	9%	2%
COCCN(C(=O)C1CC1)c1nnc(-c2cccc(C)c2)s1	29	-15%	11%	15*	-31%	5%
COc1ccc(S(=O)(=O)N2CCCCC2)cc1NC(=O)Cc1cccs1	/	?	12µM*	/	/	0%
CC(C)(C)NC(=O)c1ccccc1NC(=O)C1CCCO1 (stereo not given)	-1	-22%	6%	2	3%	1%
O=C(c1ccc(OC2CCN(CCc3ccccc3)CC2)cc1)N1CCCC(CO)C1 (stereo not given)	13	?	?	1	6%	0%
COc1ccc(/C=N/NC(=O)COc2cccc3ccccc23)c(C(=O)O)c1OC	0	?	-4%	9	?	-16%
Cc1ccc(N2CCCn3c2nc2c3c(=O)n(CC(=O)OCc3ccccc3)c(=O)n2C)cc1C	-6	5.2µM*	12µM*	-1	?	2%
Cc1c(OC(C)C(=O)NCCN2CCOCC2)ccc2c3c(c(=O)oc12)CCCC3 (stereo not given)	-10	?	-19%	1	-9%	-6%
Nc1nc2ccc(-c3nc4ccccc4o3)cc2s1	13*	51%	246%	36*	-11%	-70%
CC1=C/C(=N\Nc2ccccc2[N+](=O)[O-])CC(C)(C)C1	20	-26%	?	-3	-16%	0%
CNC(=S)N1N=C(c2ccc(C)cc2)CC1c1cc(OC)ccc1OC (stereo not given)	-7	-29%	?	-2	11%	-1%
COC(=O)[C@@H]1CCCN1C(=O)CCc1nnc(CCC2CCCCC2)o1	74*	-17%	13%	34*	-4%	0%
O=C(c1ccncc1)c1ccc(NC(=O)c2cccs2)cc1	148*	?	-11%	29*	/	-6%
Cc1nonc1OCCNCc1c(C(=O)N2CCCCCCC2)nc2ccc(Cl)cn12	1	18%	3.7µM*	5	8%	0%
CC(=O)N1c2ccc(S(=O)(=O)N3CCCCC3)cc2CC1C(=O)NCc1ccc(N(C)C)cc1 (stereo not given)	18	?	-12%	7	-1%	?
COc1ccccc1N1CCN(/N=C/c2ccc(O)c(O)c2)CC1	55*	1%	19%	38*	1%	2%
CCOC(=O)Cc1ccc(NCc2ccc(Cl)cc2)cc1	23	?	7%	12	/	-3%
CC(C)=CCC/C(C)=C/Cc1c(O)ccc(C(=O)/C=C/c2ccc(O)cc2)c1O	38	8.3µM*	?	15	-67%	-44%
SMILES	Shiga toxin inh	Pf growth 96h	Pf growth 48h	Cycloheximide cs	NS1 inh	SARS PLP yeast
C[C@@H]1[C@H](O)[C@@H](C)/C=C/C=C/C=C/C=C/C=C/C=C/C=C/[C@H](O[C@@H]2O[C@H](C)[C@@H](O)[C@H](N)[C@@H]2O)C[C@@H]2O[C@](O)(C[C@@H](O)C[C@@H](O)[C@H](O)CC[C@@H](O)C[C@@H](O)CC(=O)O[C@H]1C)C[C@H](O)[C@H]2C(=O)O	/	-13%	-16%	/	/	/
CCN(CC)C(=O)CSc1ncnc2sc(-c3ccccc3)cc12	36	/	64%	34	-4%	-16%
CCN1C(=O)c2cccc3c(NC(=O)c4ccc(S(=O)(=O)N5CCOCC5)cc4)ccc1c23	12	/	?	-2	-3%	3%
COC(=O)C1=C(C)NC2=C(C(=O)CC(C)(C)C2)C1c1cnn(C)c1C (stereo not given)	-6	4%	2%	0	9%	1%
CCOC(=O)c1ccc(NC(=S)Nc2cccc(C)n2)cc1	-8	?	-29%	1	20%	23%
O=c1[nH]c(=O)c2ccccc2o1	/	-18%	-1%	/	/	/
S=C(N/N=C/c1ccc(Br)cc1)N1CCCCC1	64*	99%	?	40*	-70%	-5%
COc1ccc(NS(=O)(=O)c2ccc(N3CC(O)=C(c4ccccc4)C3=N)cc2)cc1	-10	10%	3%	8	6%	-1%
O=C(N/N=C/c1coc2ccccc2c1=O)c1ccccc1Br	-3	-14%	4%	-2	-33%	-14%
O=C(COC(=O)c1ccncc1)Nc1cccc2ccccc12	/	/	/	/	/	2%
Cc1ccc(-n2c(-c3ccc(Br)cc3)c[n+]3c2CCc2ccc4cccnc4c2-3)cc1	-39	0.47µM*	1.7µM*	-8	-144%	-18%
CCN1C(=O)[C@H]2[C@@H](c3ccc(-c4ccccc4)cc3)N3CCCC[C@@]3(C(=O)OC)[C@H]2C1=O	/	?	10µM*	/	/	8%
CCCN(CCC)c1nc(C#N)nc(N(CCC)CCC)n1	11	8.3µM*	12µM*	8	/	-3%
Cc1ccc(N(CC(=O)N/N=C/c2ccc(OC3CSC3)cc2)S(=O)(=O)c2ccccc2)c(C)c1	-5	12µM*	?	-6	?	5%
O=C(c1ccc(S(=O)(=O)N2CCCCC2)cc1)N1CCN(Cc2ccc3c(c2)OCO3)CC1	23	?	?	-4	-23%	2%
CC(CO)NC(=O)C1C=C2c3cccc4[nH]cc(c34)CC2N(C)C1 (stereo not given)	/	?	-8%	/	/	/
Cc1ccc(C(C)(C)C)cc1S(=O)(=O)Nc1cccc(S(=O)(=O)NC2=NCCC2)c1	-3	-26%	15%	-6	-5%	1%
CN(C)c1ccc(/C=C2/C=C(c3ccc4c(c3)CCCC4)OC2=O)cc1	-3	61%	1%	-2	1%	0%
O=C(COc1ccc(Cl)cc1Cl)Nc1c(-c2cccs2)nc2ccccn12	30	71%	44%	13*	-15%	-8%
Cc1cccc(CSc2nc3sc(C)c(C)c3c(=O)n2Cc2ccco2)c1	-21	/	15µM*	-6	-3%	7%
Cc1ccccc1C(=O)NCCOc1ccccc1Cl	/	-23%	233%	36*	-22%	-5%
Cc1ccc(-c2cn(CCN)c(-c3ccc(Cl)nc3)n2)cc1	/	-5%	10µM*	/	/	1%
Clc1cccc(-c2ccc(/C=N/n3cnnc3)o2)c1Cl	2	-26%	-1%	-2	-4%	-48%
O=C1C=C(c2ccc3ncccc3c2)C[C@@H](c2ccc3c(c2)OCO3)C1	/	?	?	/	/	-10%
CCNC(=O)/C(=C\C=C\c1ccccc1)NC(=O)c1ccc(Br)o1	-4	?	-3%	-2	-3%	16%
COc1cc2cc(CN(Cc3nnnn3Cc3ccco3)C3CCCCC3)c(=O)[nH]c2cc1OC	-14	/	8.3µM*	5	-8%	4%
CCCCCC(=O)Nc1nc(C)c(-c2csc(Nc3ccccc3OC)n2)s1	-2	2.9µM*	?	29	?	-2%
COc1cc(OC)c(C2C(C#N)=C(C)NC(C)=C2C#N)c(C(=O)O)c1	-1	8%	38%	-3	6%	1%
O=C(CNC(=O)c1ccccc1Cl)NCCc1cccs1	/	/	/	/	/	-7%
